Laboratory results taken from PubChem BioAssay AID1159580 (chemical genetic matrix, 2015).
Among all 5,500 compounds or so, about 2,000 (36%) were called active. Inconclusive results (about 18%) are left out. Rule as the data show it: active = normalized growth mostly below about 0.91 (no sharp cut-off); inconclusive = no clear call, values can overlap the other calls; inactive = mostly above about 0.92. The list shows a part of the results.

Assay: chemical genetic growth profiling, strain panel (AID 1159580);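 also: tested at 20 µM; growth read once vehicle control cultures reached saturation at 30 °C; 1 = growth at the plate median or of vehicle wells; lower values mean less growth of the strain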
Settings: growth OD

Measured: normalized growth

CC[C@@H](CO)NC(=O)[C@@H]1C=C2c3cccc4[nH]cc(c34)C[C@H]2N(C)C1
inactive: S. cerevisiae deletion strains, locus YKL009W, strain mrt4, hits give low values 0.999 | S. cerevisiae deletion strains, locus YKL068W, hits give low values 0.996 | S. cerevisiae deletion strains, locus YKL085W, strain MDH1 (second series), hits give low values 1.02 | S. cerevisiae deletion strains, locus YKL085W, strain MDH1, hits give low values 1.02 | S. cerevisiae deletion strains, locus YKL160W, strain elf1, hits give low values 0.982 | S. cerevisiae deletion strains, locus YKL190W, strain CNB1, hits give low values 0.997 | S. cerevisiae deletion strains, locus YKR001C, strain vps1, hits give low values 0.947 | S. cerevisiae deletion strains, locus YKR026C, strain gcn3, hits give low values 1 | S. cerevisiae deletion strains, locus YKR091W, strain srl3, hits give low values 0.997 | S. cerevisiae deletion strains, locus YLL001W, strain dnm1, hits give low values 0.982 | S. cerevisiae deletion strains, locus YLL026W, hits give low values 0.986 | S. cerevisiae deletion strains, locus YLL041C, strain sdh2, hits give low values 1 | S. cerevisiae deletion strains, locus YLR027C, strain aat2, hits give low values 0.993 | S. cerevisiae deletion strains, locus YLR039C, strain RIC1, hits give low values 1.04 | S. cerevisiae deletion strains, locus YLR058C, strain SHM2, hits give low values 0.989 | S. cerevisiae deletion strains, locus YLR102C, strain apc9, hits give low values 0.985 | S. cerevisiae deletion strains, locus YLR113W, strain HOG1, hits give low values 1.03 | S. cerevisiae deletion strains, locus YLR221C, strain rsa3, hits give low values 0.999 | S. cerevisiae deletion strains, locus YLR258W, strain gsy2, hits give low values 1 | S. cerevisiae deletion strains, locus YLR262C, strain YPT6 (second series), hits give low values 0.991 | S. cerevisiae deletion strains, locus YLR262C, strain YPT6, hits give low values 1.06 | S. cerevisiae deletion strains, locus YLR268W, strain sec22, hits give low values 0.985 | S. cerevisiae deletion strains, locus YLR320W, strain mms22, hits give low values 0.98 | S. cerevisiae deletion strains, locus YLR330W, strain CHS5, hits give low values 0.992 | S. cerevisiae deletion strains, locus YLR342W, strain FKS1 (second series), hits give low values 0.983 | S. cerevisiae deletion strains, locus YLR342W, strain FKS1, hits give low values 0.982 | S. cerevisiae deletion strains, locus YLR357W, strain rsc2, hits give low values 0.978 | S. cerevisiae deletion strains, locus YLR370C, strain arc18, hits give low values 1 | S. cerevisiae deletion strains, locus YLR371W, strain rom2, hits give low values 0.986 | S. cerevisiae deletion strains, locus YLR384C, strain iki3, hits give low values 0.997 | S. cerevisiae deletion strains, locus YLR418C, strain cdc73, hits give low values 0.926 | S. cerevisiae deletion strains, locus YML016C, strain PPZ1, hits give low values 0.978 | S. cerevisiae deletion strains, locus YML032C, strain rad52, hits give low values 0.971 | S. cerevisiae deletion strains, locus YML120C, strain ndi1, hits give low values 1.01 | S. cerevisiae deletion strains, locus YML124C, strain tub3, hits give low values 0.987 | S. cerevisiae deletion strains, locus YMR058W, strain fet3, hits give low values 0.99 | S. cerevisiae deletion strains, locus YMR078C, strain ctf18, hits give low values 0.996 | S. cerevisiae deletion strains, locus YMR125W, strain sto1, hits give low values 1.01 | S. cerevisiae deletion strains, locus YMR129W, hits give low values 1 | S. cerevisiae deletion strains, locus YMR205C, strain PFK2, hits give low values 0.993 | S. cerevisiae deletion strains, locus YMR223W, strain ubp8, hits give low values 0.961 | S. cerevisiae deletion strains, locus YMR231W, strain pep5, hits give low values 0.992 | S. cerevisiae deletion strains, locus YMR263W, strain SAP30, hits give low values 1.01 | S. cerevisiae deletion strains, locus YMR307W, strain GAS1, hits give low values 0.972 | S. cerevisiae deletion strains, locus YNL067W, strain RPL9B, hits give low values 1.04 | S. cerevisiae deletion strains, locus YNL071W, strain lat1, hits give low values 1 | S. cerevisiae deletion strains, locus YNL128W, strain TEP1, hits give low values 1.01 | S. cerevisiae deletion strains, locus YNL153C, strain GIM3, hits give low values 1.02 | S. cerevisiae deletion strains, locus YNL183C, strain NPR1, hits give low values 0.978 | S. cerevisiae deletion strains, locus YNL209W, strain ssb2, hits give low values 1 | S. cerevisiae deletion strains, locus YNL233W, strain BNI4, hits give low values 0.983 | S. cerevisiae deletion strains, locus YNL248C, strain rpa49, hits give low values 1 | S. cerevisiae deletion strains, locus YNL250W, strain rad50, hits give low values 0.978 | S. cerevisiae deletion strains, locus YNL271C, strain bni1, hits give low values 0.981 | S. cerevisiae deletion strains, locus YNL298W, strain CLA4, hits give low values 0.999 | S. cerevisiae deletion strains, locus YNL307C, strain MCK1, hits give low values 0.973 | S. cerevisiae deletion strains, locus YNL322C, strain KRE1 (second series), hits give low values 0.993 | S. cerevisiae deletion strains, locus YNL322C, strain KRE1, hits give low values 0.997 | S. cerevisiae deletion strains, locus YNR049C, strain mso1, hits give low values 0.999 | S. cerevisiae deletion strains, locus YNR052C, strain pop2, hits give low values 0.996 | S. cerevisiae deletion strains, locus YOL006C, strain TOP1, hits give low values 1.03 | S. cerevisiae deletion strains, locus YOL012C, strain htz1 0.998 | S. cerevisiae deletion strains, locus YOL147C, strain pex11, hits give low values 0.994 | S. cerevisiae deletion strains, locus YOR001W, strain rrp6, hits give low values 0.992 | S. cerevisiae deletion strains, locus YOR061W, strain CKA2, hits give low values 0.991 | S. cerevisiae deletion strains, locus YOR069W, strain VPS5, hits give low values 0.986 | S. cerevisiae deletion strains, locus YOR070C, strain gyp1, hits give low values 1 | S. cerevisiae deletion strains, locus YOR080W, strain dia2, hits give low values 0.994 | S. cerevisiae deletion strains, locus YOR083W, strain WHI5, hits give low values 0.963 | S. cerevisiae deletion strains, locus YOR106W, strain vam3, hits give low values 0.993 | S. cerevisiae deletion strains, locus YOR136W, strain idh2, hits give low values 0.986 | S. cerevisiae deletion strains, locus YOR144C, strain elg1, hits give low values 0.984 | S. cerevisiae deletion strains, locus YOR184W, strain ser1, hits give low values 0.966 | S. cerevisiae deletion strains, locus YOR231W, strain MKK1, hits give low values 1.03 | S. cerevisiae deletion strains, locus YOR265W, strain rbl2, hits give low values 1.01 | S. cerevisiae deletion strains, locus YOR270C, strain vph1, hits give low values 1.03 | S. cerevisiae deletion strains, locus YOR290C, strain snf2, hits give low values 1 | S. cerevisiae deletion strains, locus YOR316C, strain cot1, hits give low values 0.987 | S. cerevisiae deletion strains, locus YPL051W, strain arl3, hits give low values 0.992 | S. cerevisiae deletion strains, locus YPL055C, strain LGE1, hits give low values 1.07 | S. cerevisiae deletion strains, locus YPL078C, strain atp4, hits give low values 0.98 | S. cerevisiae deletion strains, locus YPL106C, strain sse1, hits give low values 0.981 | S. cerevisiae deletion strains, locus YPL240C, strain hsp82, hits give low values 0.995 | S. cerevisiae deletion strains, locus YPL241C, strain CIN2, hits give low values 0.997 | S. cerevisiae deletion strains, locus YPL256C, strain CLN2, hits give low values 1.1 | S. cerevisiae deletion strains, locus YPR119W, strain clb2, hits give low values 0.989 | S. cerevisiae deletion strains, locus YPR141C, strain kar3, hits give low values 0.992 | S. cerevisiae deletion strains, locus YPR163C, strain tif3, hits give low values 0.987 | S. cerevisiae deletion strains, locus YPR167C, strain met16, hits give low values 0.987 | S. cerevisiae deletion strains, strain wtn01, hits give low values 0.975 | S. cerevisiae strains, strain wild type, hits give low values 0.982
